Potency and affinity values are given separately. Activity calls are given as the source filed them.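 Rule for the calls: active = signal drop whose fitted half-maximal potency is at most twice the top valid dose tested; inconclusive = flat curve inhibiting 30 to 70 percent, or a poor fit; inactive = the rest.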
Biological target: Endoplasmic reticulum aminopeptidase 2 (Homo sapiens) (UniProt Q6P179)
Test: inhibition of ERAP2 arginine-AMC cleavage – biochemical, fluorescence plate reader, cherry-picked, set 2, selectivity assay for selective ERAP1 modulator project, dose response (AID 743320)
Settings: recombinant ERAP2, Arg-AMC fluorescence, 1 h; series mostly up to 11 µM

Sequence of Endoplasmic reticulum aminopeptidase 2 (Homo sapiens) (Q6P179 whole entry, looked up): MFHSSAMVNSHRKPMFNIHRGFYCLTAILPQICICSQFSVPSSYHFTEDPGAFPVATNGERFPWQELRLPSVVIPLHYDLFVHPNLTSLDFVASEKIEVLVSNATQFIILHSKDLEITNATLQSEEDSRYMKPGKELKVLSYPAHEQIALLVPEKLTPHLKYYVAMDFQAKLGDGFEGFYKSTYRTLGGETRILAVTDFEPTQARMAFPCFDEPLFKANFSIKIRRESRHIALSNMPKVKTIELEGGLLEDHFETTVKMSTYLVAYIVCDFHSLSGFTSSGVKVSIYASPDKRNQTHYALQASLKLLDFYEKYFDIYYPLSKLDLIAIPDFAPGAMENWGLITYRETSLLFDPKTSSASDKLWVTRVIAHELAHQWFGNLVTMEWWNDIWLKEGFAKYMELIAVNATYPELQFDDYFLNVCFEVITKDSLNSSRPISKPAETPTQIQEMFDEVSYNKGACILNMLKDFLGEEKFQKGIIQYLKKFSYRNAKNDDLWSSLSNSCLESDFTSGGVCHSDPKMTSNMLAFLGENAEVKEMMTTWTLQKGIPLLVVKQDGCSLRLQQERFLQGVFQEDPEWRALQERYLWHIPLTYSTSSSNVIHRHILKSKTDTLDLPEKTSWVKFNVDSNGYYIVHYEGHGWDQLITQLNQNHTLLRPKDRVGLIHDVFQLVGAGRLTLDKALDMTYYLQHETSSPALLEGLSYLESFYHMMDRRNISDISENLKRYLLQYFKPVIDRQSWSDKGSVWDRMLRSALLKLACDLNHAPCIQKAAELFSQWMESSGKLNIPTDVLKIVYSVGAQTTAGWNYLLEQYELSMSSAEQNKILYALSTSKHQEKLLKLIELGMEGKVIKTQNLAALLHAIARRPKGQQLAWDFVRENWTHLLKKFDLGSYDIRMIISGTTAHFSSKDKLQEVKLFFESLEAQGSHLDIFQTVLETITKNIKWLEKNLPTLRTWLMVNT

outcome, inactive:
CCCCc1cc(=O)oc2cc(O)ccc12
CCC(=O)N(C)C[C@H]1Oc2ncc(C#Cc3ccncc3)cc2C(=O)N([C@H](C)CO)C[C@H]1C
C[C@@H]1CCCCO[C@@H](CN(C)Cc2ccc(C(=O)O)cc2)[C@@H](C)CN([C@H](C)CO)C(=O)c2cc(NC(=O)Nc3cccc4ccccc34)ccc2O1
C[C@@H]1CN([C@H](C)CO)C(=O)c2cccc(NC(=O)Nc3ccccc3)c2O[C@@H]1CN(C)Cc1ccc(C(=O)O)cc1
COc1ccc(NC(=O)Nc2ccc3c(c2)C(=O)N([C@H](C)CO)C[C@@H](C)[C@@H](CN(C)Cc2ccc(C(=O)O)cc2)OCCCC[C@@H](C)O3)cc1
CCCN(C)C[C@@H]1OCCCC[C@@H](C)Oc2ccc(NS(=O)(=O)c3ccccc3)cc2C(=O)N([C@H](C)CO)C[C@@H]1C
CCCN(C)C[C@@H]1OCCCC[C@@H](C)Oc2ccc(NS(=O)(=O)c3ccc(F)cc3)cc2C(=O)N([C@H](C)CO)C[C@@H]1C
C[C@@H]1CCCCO[C@@H](CN(C)Cc2ccc(C(=O)O)cc2)[C@H](C)CN([C@@H](C)CO)C(=O)c2cc(NS(=O)(=O)c3ccc(Cl)cc3)ccc2O1
C[C@@H]1CCCCO[C@@H](CN(C)Cc2ccccc2)[C@@H](C)CN([C@H](C)CO)C(=O)c2cc(NS(=O)(=O)c3cccs3)ccc2O1
C[C@@H]1CCCCO[C@@H](CN(C)CC2CC2)[C@@H](C)CN([C@H](C)CO)C(=O)c2cc(NS(=O)(=O)c3cccs3)ccc2O1

Reference: PubChem BioAssay AID743320 (Broad Institute, 2014)
